Rows were chosen to be rich in hits. Some 7.9% of all compounds tested hit in one or more screens of this group.
HCV inhibitor: blocks hepatitis C virus; Huh7.5.1 HCVcc-Cre infection, luciferase reporter, 44 h; Potency, µM (titrated, usually from 41.8 µM), actives largely listed as inhibitors; 340,000 tested, 3.4% active; AID 651820; active means well fitted inhibition curve with a large enough effect; inconclusive means small, poorly fitted or top-dose-only effect, or another doubt; inactive means no such curve, though single readings can be large or run the other way
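A cell-based infection assay in which seeded cells (1,000 per well) receive test compound after 4 h, are inoculated with HCVcc-Cre at approximately 0.5 moi, and are incubated 44 h before luminescence detection.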
FMDV inh: blocks foot and mouth disease virus; FMDV antiviral cell-based qHTS; Potency, µM (series often up to 57.9 µM), usual class: inhibitors; 410,000 tested, 1.2% active; AID 1159524; calls by dose curve; tested in HEK293T cells; further: read-out not given here; nearly all actives have a fitted effect of over 45% in size
MARV entry inh: inhibitors of Marburg virus binding or cell entry; Marburg virus pseudotyped entry inhibition, cell reporter; Potency, µM (highest dose often 37.8 µM), usual class: inhibitors; 300,000 tested, 1.8% active; AID 540276; calls by dose curve; tested in HEK293 cells
Lassa entry inh: inhibitors of Lassa virus binding or cell entry; Lassa virus pseudotype entry inhibition, cell reporter; Potency, µM (highest dose often 37.9 µM), actives largely listed as inhibitors; 300,000 tested, 1.2% active; calls by dose curve; tested in HEK293 cells; further: nearly all actives have a fitted effect of over 50% in size
HCMV antiviral: human cytomegalovirus inhibition; AID 1259415; activity change, negative = inhibition, % at 57.5 µM; 410,000 tested, 4.5% active; HFF cells, HCMV-luciferase reporter, 72 h; stronger effect = lower value; in the data active means activity change below about -60%; inconclusive means no clear call, values can overlap the other calls; inactive means above about -39%
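After 16 h attachment at 37C, HFF cells received test compound and HCMV-luciferase (1 PFU/cell); reporter luminescence read 72 h later, data normalized against buffer-only and known inhibitor Salinomycin.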
Numbers stand for hits; 0 = inactive; ? = inconclusive; - = no result shown.

SMILES	HCV inhibitor	FMDV inh	MARV entry inh	Lassa entry inh	HCMV antiviral
Cc1nn2c(=O)cc(COC(=O)c3ccco3)nc2s1	-	0	-	0	0
CCOc1cc(N(CC)CC)ccc1/C=C(/C#N)c1nc2ccccc2[nH]1	2.5µM	0	13µM	0	0
O=S(=O)(c1ccccc1)N1CCN(CC2CC3C=CC2C3)CC1 (stereo unspecified)	0	0	-	-	-102
COc1ccc(C(=O)O)cc1S(=O)(=O)N1CCCc2ccccc21	0	0	-	-	0
CNc1ccc(Br)cc(C(=O)/C=C/c2ccc(Cl)cc2Cl)c1=O	?	10µM	?	?	0
Cc1cccc2c(=O)cc(C(F)(F)F)[nH]c12	0	?	0	0	0
O=C(Nc1cccc(C(=O)Nc2cccc(Br)c2)c1)c1ccccc1	14µM	0	-	-	0
Cc1cn(C2CC(N=[N+]=[N-])C(CO)O2)c(=O)[nH]c1=O (stereo unspecified)	-	0	-	-	-
C=CCc1cccc(/C=N/NC(=O)C(=O)Nc2ccc(C)cc2)c1O	0	0	0	0	0
Cc1cccc(N2CCN(C(=O)c3ccc(N4CCCC4=O)cc3)CC2C)c1 (stereo unspecified)	?	32µM	?	?	0
COc1ccc(NC(=O)Cn2ncc3c2-c2ccccc2OC3)cc1Cl	-	0	0	-	0
C/C(N)=C(/C#N)C(=O)CSc1nc2cc(Cl)ccc2s1	8.91µM	0	0	0	0
CCOc1ccccc1NC(=O)Cn1c(=O)n(Cc2ccccc2)c(=O)c2c(C)c(C)sc21	-	0	0	0	0
Nc1cc(=O)nc(SCC(=O)Nc2ccc(F)cc2)n1-c1ccccc1Cl	-	0	?	0	0
O=C(c1cc(-c2cccs2)on1)N1CCN(C(c2ccccc2)c2ccccc2)CC1	2.82µM	0	?	?	?
COc1ccc(CNC(=O)Cn2c(=O)oc3cc(S(=O)(=O)N4CCC(C)CC4)ccc32)cc1	-	0	7.08µM	?	0
CCN(CC)CCNC(=O)c1ccc(NC(=O)c2ccc(Cl)c(S(=O)(=O)N3CCCCCC3)c2)cc1	14.1µM	0	?	0	-60.4
CCCCCC(=O)N1C[C@H](O)[C@@H](n2cc(-c3ccc(F)cc3)nn2)C[C@H]1c1ccccc1	-	-	-	0	-
COc1ccc(OC)c(/C=C/C(=O)c2ccc(Cl)cc2)c1	?	22.4µM	0	0	0
Cc1cccc(C)c1NC(=O)Cn1c(=O)n(Cc2ccccc2)c(=O)c2c(C)c(C(=O)N(C)C)sc21	-	0	-	0	0
COc1ccc(C[C@H](N)C(=O)N[C@H]2[C@@H](O)[C@H](n3cnc4c(N(C)C)ncnc43)O[C@@H]2CO)cc1	0.316µM	?	-	-	-98.4
COc1ccc(-c2c(-c3ccc(OC)nc3)c3ccccc3n2C)cc1	22µM	0	-	-	0
Cc1nn(-c2ccccc2)c(N2CCCC2)c1/C=N/NC(=O)c1cc(-c2cccnc2)nc2ccccc12	14µM	0	?	?	0
Cc1c(C(=O)Nc2ccc(S(=O)(=O)N(C)C3CCN(C)CC3)cc2)oc2ccccc12	6.31µM	0	0	?	?
Cc1cccc(NC(=O)/C=C/c2ccc([N+](=O)[O-])s2)c1	11.2µM	0	?	?	-97.7
SMILES	HCV inhibitor	FMDV inh	MARV entry inh	Lassa entry inh	HCMV antiviral
N#C/C(=C\C=C\c1ccccc1[N+](=O)[O-])C(=O)NCc1ccccc1	32µM	0	?	10µM	-98
Cc1cc(O)cc(C)c1C=Cc1cncc(C(=O)OC(C)(C)C)c1	-	-	-	0.791µM	-
Cc1c(-c2ccccc2)nc2ccccc2c1C(=O)Oc1ccc([N+](=O)[O-])cc1	?	?	?	?	-76.0
COc1ccc2[nH]c3c(c2c1)CC(C)NC3=O (stereo unspecified)	0	0	-	-	-74.7
O=C(CSCc1ccccc1)N1CCN(c2ccc(F)cc2)CC1	0	-	0	0	0
CCOc1ccc(C(O)(CCC(C)C)C(CN2CCOCC2)c2ccccc2)cc1 (stereo unspecified)	?	?	?	0	?
CCc1ccc(-c2[nH]nc3nc(-c4ccc(OC)cc4)cc(C(=O)NCCc4ccc(OC)c(OC)c4)c23)cc1	-	?	-	0	-91.4
COC(=O)[C@@H]1[C@@H](CO)[C@@H]2Cn3c(ccc(Br)c3=O)[C@@H]2N1CC1CCCC1	-	-	-	-	0
CCN(c1ccccc1)c1nnc(NC(=O)Nc2cccc(Cl)c2C)s1	-	0	?	0	0
CC(C)(C)OC(=O)N1CCC[C@H]1c1nnc(SCc2ccccc2Cl)o1	0	0	0	?	0
C=CC[C@H](CC(=O)N(CCO)Cc1ccccc1)C(=O)N[C@@H](COC(=O)[C@H](CC=C)CC(=O)OC(C)(C)C)Cc1c[nH]c2ccccc12	?	?	-	-	0
O=C(c1ccccc1)c1ccccc1N/C=C/c1nnnn1-c1ccccc1	6.31µM	0	?	13µM	?
CCOC(=O)Nc1c[n+](N2CCOCC2)no1	-	-	0	-	-
Cc1ccc(CS(=O)Cc2ccc(C(=O)NCc3cccs3)o2)cc1 (stereo unspecified)	0	0	-	-	0
COc1ccc(C(=O)Nc2ccc(C)cn2)cc1S(=O)(=O)N1CCCc2ccccc21	4.5µM	0	0	?	?
N#C/C(C(=O)N1CCOCC1)=C1\S[C@H](Cc2ccccc2)C(=O)N1c1ccccc1	-	-	0	-	-
C[S+](=O)([O-])c1sc(C(=O)NC(=S)NC2CCC(OC(F)(F)F)CC2)c2c1C=CCC2 (stereo unspecified)	-	-	0	-	-
Nc1nc2ncc(CNc3ccc(C(=O)NC(CCC(=O)O)C(=O)O)cc3)nc2c(=O)[nH]1 (stereo unspecified)	-	0	-	-	-
CC(=O)c1c(C)oc2ccc(N(C(=O)Oc3ccccc3)S(=O)(=O)c3ccc(Cl)cc3)cc12	-	0	0	0	0
Cc1cc(C(=O)N2CCN(C(c3ccccc3)c3ccccc3)CC2)no1	?	?	0	0	0
CCn1ccc2c(OCC(=O)Nc3ccccc3C(F)(F)F)cccc2c1=O	-	31.6µM	-	?	0
CC(CCc1ccccc1)NCCC#N (stereo unspecified)	0	0	?	0	0
C=CCN1C(=O)/C(=C/c2ccc(N(C)C)cc2)S/C1=N\c1nnc(CC)s1	0	-	0	-	-
O=C(CCl)Nc1cccc(Oc2ccccc2)c1	?	12.6µM	?	0	-97.1
CCOC(=O)C1=C(C)NC(C)=C(C(=O)OCCNC(=O)c2cccnc2)C1c1cccc([N+](=O)[O-])c1 (stereo unspecified)	0	0	?	0	-
SMILES	HCV inhibitor	FMDV inh	MARV entry inh	Lassa entry inh	HCMV antiviral
Cc1nc2c(c(C)nn2C(C)(C)C)c(C)c1CCC(=O)Nc1ccc(Br)cc1Br	-	0	0	?	0
COc1ccc(-c2ncccc2O)cc1	0	0	0	0	0
CN1CCN(c2ccc([N+](=O)[O-])cc2C(=O)c2ccccc2)CC1	?	0	0	0	0
CCNC(=O)N[C@H]1CC[C@@]23CCCN2C(=O)CCC[C@H]3[C@H]1C	-	-	-	-	0
CC(C)(CC(=O)NCc1ccc(Cl)cc1Cl)CC1=NS(=O)(=O)c2ccccc2N1	-	?	-	?	-89
CC(C)Oc1ccc(CNC(=O)c2cccc(NC(=O)N3CCSc4ncccc43)c2)cc1	-	?	-	0	?
COC(COC(N)=O)C1=C(N2CC2)C(=O)C(C)=C(N2CC2)C1=O (stereo unspecified)	0.562µM	0	?	1.26µM	0
O=C(c1ccco1)N1CCN(C(=O)c2ccc(COc3ccc(Cl)cc3Cl)o2)CC1	?	?	?	13µM	0
CC(=O)Nc1ccc(S(=O)(=O)NCCOc2ccc(Cl)cc2C)cc1	0	0	?	0	-73.5

Assay outcomes (PubChem)
